The record followed here is PubChem BioAssay (EPA / NIEHS).

Calls of active or inactive are those of the source. The calls were made as follows: active = hit-call score of the fitted dose curve at least 0.9, where 1 is the maximum; inactive = score below 0.9.

Read-out in this test: ABC Transporter (ABCB1), ABCB1 (gene 5243)
Nature of the test: LTEA_HepaRG_ABCB1: Life Technologies and Expression Analysis (LTEA) Assay for ABC Transporter (ABCB1) using HepaRG (AID 2283460). The conditions noted are these: mRNA level, 48 h; actives raise or lower the signal. On the procedure:
LTEA_HepaRG is a cell based, multiplexed-readout assay that uses HepaRG, a human liver cell line, with measurements taken at 48 hours after chemical dosing on a 96-well plate.LTEA_HepaRG_ABCB1 is one of 102 assay component(s) measured in the LTEA HepaRG cell culture assay. It is a marker of Steatosis/NR mediated transport.Data from the assay component LTEA_HepaRG_ABCB1 was analyzed into 1 endpoint. This assay endpoint, LTEA_HepaRG_ABCB1, was analyzed with bidirectional fitting relative to DMSO as the negative control and baseline of activity. Using a type of inducible reporter, measures of mRNA induction for gain or loss-of-signal activity can be used to understand regulation of transcription factor activity. To generalize the intended target to other relatable targets, this assay endpoint is annotated to the transporter intended target family, where the subfamily is ABC transporter.
A total of 1060 chemcials from the ToxCast library were tested in eight-point concentration-response experiments. Cell culture and cytotoxicity assays were conducted at Thermo Fisher Scientific's Custom Services facility (Madison, WI). A single lot of human HepaRG cells (Thermo Fisher Scientific, Frederick, MD) was used for the cell culture experiments. 96-well format collagen type I coated plates of human HepaRG cells were prepared using established methods. Briefly, cryopreserved HepaRG cells were thawed, plated at a density of approximately 100,000 cells/well in HepaRG Thaw, Plate, and General Purpose media (HPRG770, Thermo Fisher Scientific), and incubated for 48 hours. 0.5% DMSO was selected as vehicle control to balance the requisite need of DMSO in HepaRG cultures to maintain differentiation (for example, baseline metabolism, proportions of hepatocytes vs. cholangiocytes), while enabling further hepatic receptor pathway activation (for example, PXR and CAR) in response to chemical exposure. 48 hours after plating, the culture medium was replaced with HepaRG Serum-Free Incudtion Media. Cells were exposed to each test chemical in duplicate and maintained in CO2 incubators for another 48 hours. Chemical plates were thawed to room temperature and 200x concentrations of treatment groups were prepared. 8-point conentration-reponse curves were made with the highest exposure at 100 uM, followed by half-log dilutions, all in 0.5% DMSO. Each test plate contained variouse controls, induction positive controls (1mM phenobarbital), cytotoxicity positive controls ([…] aflatoxin B1), vehicle controls (0.5% DMSO), and total lysis controls (0.5% DMSO). Cell morphology images were taken using an Essen IncuCyte FLR automated microscope, with six 96-well plates imaged in about 24 minutes. Images were captured and exported and JPEG files. Spent culture media was transfered to black-well plates for the LDH assay, and remaining media was sorted at -80 C for later use. Cells were treated with RLT buffer and frozen until shipped for gene expression analysis. Total RNA was isolated from the cell suspension in 75 uL of Buffer RLT (Qiagen, Germantown, MD 20874) by Quintiles/Expression Analysis (Durham, NC) using a custom isolation procedure. Total RNA from each plate well was transferred to a preamplification plate. Fluidigm's 96.96 Dynamic ArrayTM (Fluidigm, Amsterdam, the Netherlands) technology was used for gene expression analyses by quantitative reverse transcription polymerase chain reaction (qRT-PCR, performed by Quintiles/Expression Analysis, Durham, NC)89. Standard TaqManTM Assays (Applied Biosystems/ThermoFisher Scientific, Foster City, CA) were used to assess the expression of 93 genes selected based on their selectivity and sensitivity to important hepatic receptors known to be modulated by environmental chemicals; importance in human hepatocyte functionality; and hepatotoxicity. […]
On to `Cc1ccc(N(C)C)cc1`, for which the result was inactive.

Regarding `Cc1cccc(C)c1O`, the call was inactive.

Regarding `CCCCN(CCCC)CCCC`, the molecule was called inactive.

As to `CCCCCCCCCCO`, the molecule was classed as inactive.

With `Cc1ccc(C)c(O)c1C`, the outcome was inactive.

In general, AC50 refers to the concentration at which the activity in the assay is half-maximal. As to `O=C(O)Cc1ccccc1Nc1c(Cl)cccc1Cl`, the concentration at half-maximal activity (AC50) is 6.67 µM (active).

In the case of `CC=Cc1ccc(O)c(OC)c1`, the molecule was called inactive.

`C[Si]1(C)O[Si](C)(C)O[Si](C)(C)O[Si](C)(C)O1`: the molecule was classed as inactive.

For `Cc1c(C(=O)O)c(O)cc2c1C(=O)c1c(O)c([C@@H]3O[C@H](CO)[C@@H](O)[C@H](O)[C@H]3O)c(O)c(O)c1C2=O`, the molecule was classed as inactive.

With `CNCc1cc(F)ccc1Oc1ccc(Cl)c(Cl)c1`, the molecule was classed as inactive.

`CCCCCCCCCCCC(=O)OC`: the outcome was inactive.

For `CN1CCN(Cc2cc(-c3ccc4[nH]c(=O)oc4c3)co2)[C@@H](c2ccc(F)cc2)C1`, the molecule was classed as inactive.

In the case of `COc1cc(C=O)ccc1O`, the result was inactive.

On to `C1CCC(SSC2CCCCC2)CC1`, for which the call was inactive.

Consider `O=C(OCCCCCOC(=O)c1ccccc1)c1ccccc1`, for which the AC50 is 0.27 µM (active).

With `CN1CCCC1=O`, the molecule was classed as inactive.

`O=C(O)CCCCC(=O)O`: the outcome was inactive.

For `Cc1ccc(Cl)cc1`, the molecule was called inactive.

With `O=[N+]([O-])C(CO)(CO)CO`, the outcome was inactive.

For the molecule `CC1(C)NC(=O)NC1=O`, the outcome was inactive.

With `CCCCCCCCCCCCCO`, the molecule was classed as inactive.

Regarding `CCOc1ccc2c(c1)C(C)=CC(C)(C)N2`, the AC50 is 5.26 µM (active).

Regarding `CC(C)c1ccc(C(=O)N=C(N)N)cc1S(C)(=O)=O`, the AC50 is 8.32 µM (active).

Consider `CC(=O)Oc1ccccc1C(=O)O`, for which the molecule was called inactive.

As for `CCCCCCOCCO`, the molecule was called inactive.

`CCCCCCCCCCCCCCCCCC(=O)O`: the call was inactive.

With `CC(=O)OC/C=C(\C)CCC=C(C)C`, the outcome was inactive.

Regarding `Oc1ccc2c(c1)OC[C@@H](N1CCC(O)(c3ccc(F)cc3)CC1)[C@H]2O`, the result was inactive.

Take `CCCc1cc(=O)[nH]c(=S)[nH]1`: the molecule was called inactive.

As to `Cc1nc(C)nc(N2C[C@@H](C)N(c3ccnc([C@@H](C)O)n3)[C@@H](C)C2)n1`, the outcome was inactive.

With `CCCCc1ccc2c(n1)[C@@H](c1ccc(OC)cc1C[C@H](C)C(=O)O)[C@H](C(=O)O)[C@H]2c1ccc2c(c1)OCO2`, the molecule was classed as inactive.

For the molecule `Cc1nc(-c2ccc3c(c2)CCN(CCC2CCC(NC(=O)/C=C/c4ccc(F)cc4)CC2)CC3)no1` (stereo not given), the molecule was called inactive.

As to `Clc1cc(Cl)c(Cl)cc1Cl`, the result was inactive.

For `CCCCCCCC=O`, the molecule was called inactive.

As to `C[C@]12C=CC(=O)C=C1CC[C@@H]1[C@@H]2C(=O)C[C@@]2(C)[C@H]1CC[C@]2(O)C(=O)CO`, the AC50 is 50 µM (active).

As to `CCOC(=O)C(C)(C)Oc1ccc(Cl)cc1`, the call was inactive.

As for `C=CCOC(=O)c1ccccc1C(=O)OCC=C`, the molecule was classed as inactive.

In the case of `Oc1ccc2ccccc2c1N=Nc1ccccc1`, the result was inactive.

As for `COc1ccc(S(=O)(=O)N2C(=O)[C@@](c3ccccc3OC)(N3C[C@H](O)C[C@H]3C(=O)N(C)C)c3cc(Cl)ccc32)c(OC)c1`, the molecule was called inactive.

Consider `Cc1cc(NC(=O)C(=O)O)cc(C)c1Oc1ccc(O)c2c1CCC2`, for which the call was inactive.
